Measured values published in PubChem BioAssay (Tox21).
Values joined by “and” are separate entries in the source; they are usually repeats but may differ in a detail not shown here. Equal entries are not always repeated. Results filed as inconclusive are left out. Some compounds were tested as several samples or in several runs, with calls that do not always agree. Active and inactive are the calls of the source. Unless noted, calls follow the shape of the dose curve; as a rule, active = well fitted curve in the direction sought with a large enough effect in the repeat runs; inconclusive = weak or mixed curves; inactive = no such curve, though single readings can be large; an effect the other way counts as inactive or inconclusive.

Assays:
[1] = qHTS assay to identify small molecule antagonists of the estrogen related receptor (ERR) signaling pathway from Tox21 library - cell viability counter screen (AID 1224834); also: nearly all actives have a fitted effect of over 30% in size; also: potency is read from the fitted curve at half-maximal effect
Method in brief: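 ERR reporter cells, 2,000 per well, rested 6 h, then exposed to compound in DMSO for 17.5 hours at 37 C. Viability read as fluorescence after 30 min with CellTiter-Fluor.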

[2] = target: Luciferin 4-monooxygenase (Photinus pyralis) (UniProt P08659); assay: qHTS assay to identify small molecule inhibitors of firefly luciferase (AID 1224835); also: nearly all actives have a fitted effect of over 25% in size
Luciferin 4-monooxygenase (Photinus pyralis), sequence (P08659 whole entry, looked up): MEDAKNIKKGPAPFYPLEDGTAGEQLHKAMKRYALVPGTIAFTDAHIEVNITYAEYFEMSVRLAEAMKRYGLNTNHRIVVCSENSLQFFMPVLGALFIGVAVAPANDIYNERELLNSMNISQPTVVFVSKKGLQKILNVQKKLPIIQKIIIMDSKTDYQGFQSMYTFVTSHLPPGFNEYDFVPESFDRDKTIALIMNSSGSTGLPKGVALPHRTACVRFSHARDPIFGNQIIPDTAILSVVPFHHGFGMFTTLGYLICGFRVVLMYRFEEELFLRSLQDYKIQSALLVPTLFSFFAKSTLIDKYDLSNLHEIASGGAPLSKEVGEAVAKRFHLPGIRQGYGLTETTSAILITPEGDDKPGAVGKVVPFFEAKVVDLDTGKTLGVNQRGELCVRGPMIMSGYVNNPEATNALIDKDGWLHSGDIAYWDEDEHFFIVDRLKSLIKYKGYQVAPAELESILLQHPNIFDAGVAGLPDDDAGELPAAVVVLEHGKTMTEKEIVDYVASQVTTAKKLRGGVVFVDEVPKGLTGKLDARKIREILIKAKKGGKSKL
Method in brief: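 Quantitative HTS format; KM concentrations of both substrates. Purified P. pyralis FLuc activity quantified from luminescence images.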

[3] = qHTS assay to identify small molecule agonists of the constitutive androstane receptor (CAR) signaling pathway - cell viability counter screen (AID 1224836); also: nearly all actives have a fitted effect of over 45% in size
Method in brief: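 Multiplexed viability check: HepG2-CYP2B6-hCAR cells, 15-point compound dosing, 0.75 uM PK11195 final, 23 h at 37 C, CellTiter-Fluor fluorescence.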

[4] = qHTS assay to identify small molecule antagonists of the constitutive androstane receptor (CAR) signaling pathway - cell viability counter screen (AID 1224837); also: nearly all actives have a fitted effect of over 45% in size
Method in brief: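 HepG2 cells stably carrying hCAR and CYP2B6-2.2kb reporter, stimulated with 50 nM CITCO and compounds at 15 concentrations for 23 h at 37 C. Viability measured by CellTiter-Fluor fluorescence.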

[5] = target: Nuclear receptor subfamily 1 group I member 3 (Homo sapiens) (UniProt Q14994); assay: qHTS assay to identify small molecule antagonists of the constitutive androstane receptor (CAR) signaling pathway (AID 1224838); also: nearly all actives have a fitted effect of over 40% in size
Nuclear receptor subfamily 1 group I member 3 (Homo sapiens), sequence (Q14994 whole entry, looked up): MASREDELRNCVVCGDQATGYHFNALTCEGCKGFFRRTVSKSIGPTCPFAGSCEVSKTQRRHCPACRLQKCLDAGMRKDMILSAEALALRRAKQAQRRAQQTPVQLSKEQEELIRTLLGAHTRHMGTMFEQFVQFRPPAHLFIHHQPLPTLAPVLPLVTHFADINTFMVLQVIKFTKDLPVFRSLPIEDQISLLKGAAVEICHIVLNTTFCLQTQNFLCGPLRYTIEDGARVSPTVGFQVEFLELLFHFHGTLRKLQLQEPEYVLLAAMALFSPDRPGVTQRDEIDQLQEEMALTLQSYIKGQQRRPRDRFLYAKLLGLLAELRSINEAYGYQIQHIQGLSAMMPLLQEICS
Method in brief: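 HepG2 cells stably carrying hCAR and a CYP2B6-2.2kb luciferase reporter, seeded 4 hrs before compound (15 concentrations). Stimulated with 50 nM CITCO for 24 hr at 37 C. ONE-Glo luminescence read after 30 min at room temperature.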

[6] = target: Nuclear receptor subfamily 1 group I member 3 (Homo sapiens) (UniProt Q14994); assay: qHTS assay to identify small molecule agonists of the constitutive androstane receptor (CAR) signaling pathway (AID 1224839); also: nearly all actives have a fitted effect of over 15% in size; also: potency is read from the fitted curve at half-maximal effect
Method in brief: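 Using human hepatoma HepG2 cells engineered with hCAR and a CYP2B6-2.2kb reporter, 15-concentration compound series were incubated 24 h alongside PK11195 at 0.75 uM final, with luminescence quantified afterwards.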

[7] = qHTS assay to identify small molecule antagonists of the estrogen related receptor signaling pathway with the pleiotropic PPARgamma coactivator (PGC) from Tox21 10K library - cell viability counter screen (AID 1224840; active = well fitted cell-killing curve with a large enough effect in the repeat runs, not every such curve was filed as active; also: nearly all actives have a fitted effect of over 40% in size)
Method in brief: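 PGC/ERR cells (2,000/well) plated 6 h, then compound-treated for 17.5 h at 37 C. Viability measured by CellTiter-Fluor fluorescence after 30 min at 37 C, multiplexed with the pathway assay.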

[8] = qHTS assay to identify small molecule antagonists of the estrogen related receptor signaling pathway with the pleiotropic PPARgamma coactivator (PGC) from Tox21 10K library (AID 1224841; call rule not given here; also: actives are mostly falling curves and most rising ones were filed inactive; nearly all actives have a fitted effect of over 50% in size; also: potency is read from the fitted curve at half-maximal effect)
Method in brief: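 PGC/ERR cell line, 2,000 cells/well, pre-incubated 6 hours at 37 C, then exposed to compounds for 18 hours at 37 C; luciferase read with One-Glo luminescence after 30 min at room temperature.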

[9] = qHTS assay to identify small molecule agonists of the estrogen related receptor signaling pathway with the pleiotropic PPARgamma coactivator (PGC) from Tox21 10K library (AID 1224842); also: nearly all actives have a fitted effect of over 15% in size
Method in brief: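 PGC/ERR reporter cells (NTP line) were seeded 2,000 per well, rested 6 h at 37 C/5% CO2, then pin-dosed with compounds in DMSO for 18 h at 37 C; luciferase read by One-Glo luminescence after 30 min at room temperature.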

[10] = target: Thyrotropin receptor (Homo sapiens) (UniProt P16473); assay: qHTS assay to identify small molecule agonists of the thyroid stimulating hormone receptor (TSHR) signaling pathway (AID 1224843; calls by dose curve; also: nearly all actives have a fitted effect of over 45% in size)
Thyrotropin receptor (Homo sapiens), sequence (P16473 whole entry, looked up): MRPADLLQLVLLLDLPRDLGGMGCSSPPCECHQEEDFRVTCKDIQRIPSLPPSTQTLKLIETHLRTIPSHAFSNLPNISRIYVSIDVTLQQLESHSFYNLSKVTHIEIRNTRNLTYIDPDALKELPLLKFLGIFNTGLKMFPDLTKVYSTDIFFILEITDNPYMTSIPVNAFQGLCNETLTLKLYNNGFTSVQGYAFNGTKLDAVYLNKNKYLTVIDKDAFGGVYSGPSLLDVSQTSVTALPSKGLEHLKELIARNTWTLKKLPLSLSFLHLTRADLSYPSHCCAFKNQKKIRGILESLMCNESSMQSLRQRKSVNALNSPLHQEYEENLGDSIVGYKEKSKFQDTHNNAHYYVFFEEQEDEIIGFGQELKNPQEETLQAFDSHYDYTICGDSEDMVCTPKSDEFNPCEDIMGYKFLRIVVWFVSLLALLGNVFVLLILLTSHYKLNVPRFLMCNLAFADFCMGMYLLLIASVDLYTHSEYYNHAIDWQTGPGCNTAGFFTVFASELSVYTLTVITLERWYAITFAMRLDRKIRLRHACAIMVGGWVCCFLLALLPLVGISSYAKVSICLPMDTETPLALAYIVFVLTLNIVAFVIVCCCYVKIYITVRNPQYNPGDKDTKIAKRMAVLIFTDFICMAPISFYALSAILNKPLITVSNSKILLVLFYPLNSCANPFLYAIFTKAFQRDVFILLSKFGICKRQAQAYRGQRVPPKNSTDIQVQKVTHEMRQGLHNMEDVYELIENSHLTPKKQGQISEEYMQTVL
Method in brief: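 Cell line HEK293 with TSHR; density 800/well. Exposure 30 min RT. Readout HTRF cAMP (cAMP-d2/anti-cAMP-cryptate), 1 h RT before reading.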

[11] = qHTS assay to identify small molecule agonists of the hypoxia (HIF-1) signaling pathway - cell viability counter screen (AID 1224844; calls by dose curve; also: nearly all actives have a fitted effect of over 50% in size)
Method in brief: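 HRE-bla ME-180 cells, 2,000/well in 0.5% dialyzed FBS medium, treated 17 h at 37C with compounds. Viability read in the same wells as the bla reporter, by CellTiter-Glo luminescence after 30 min at room temperature.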

[12] = qHTS assay to identify small molecule agonists of H2AX (AID 1224845; active = well fitted activation curve with a large enough effect in the signal ratio in the repeat runs, not every such curve was filed as active; the % refers to the signal ratio)
Method in brief: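 Wild-type CHO-K1 cells plated overnight, then exposed 3 hr at 37C to compounds at 15 concentrations (0.76% DMSO). Lysed, then HTRF anti-pH2AX(S139)-cryptate/anti-H2AX-d2 detection after 24 hr at room temperature; emissions 665 and 620 nm.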

[13] = qHTS assay to identify small molecule agonists of the hypoxia (HIF-1) signaling pathway (AID 1224846; active = well fitted activation curve with a large enough effect in the signal ratio in the repeat runs, not every such curve was filed as active; the % refers to the signal ratio)
Method in brief: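 HRE-bla ME-180 beta-lactamase reporter cells in medium with 0.5% dialyzed FBS, pre-incubated 5 h then exposed to compounds 17 h at 37C, 5% CO2; reporter induction read with CCF4-AM FRET substrate.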

[14] = qHTS assay to identify small molecule agonists of H2AX - cell viability counter screen (AID 1224847; calls by dose curve; also: top concentration of the series differs between compounds; nearly all actives have a fitted effect of over 30% in size)
Method in brief: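 After overnight plating of 1000 CHO-K1 cells per well, a 15-concentration compound series was applied for 3 hr at 37C. Luminescence from CellTiter-Glo, read following 30 min at room temperature, reflected cell viability.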

[15] = qHTS assay to identify small molecule antagonists of the estrogen related receptor (ERR) signaling pathway from Tox21 library (AID 1224848); also: nearly all actives have a fitted effect of over 50% in size; also: potency is read from the fitted curve at half-maximal effect
Method in brief: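 Screening used an ERR reporter line supplied by NTP, exposed for 18 h at 37 C to library compounds delivered in DMSO. Signal was luciferase luminescence developed with ONE-Glo at room temperature for 30 min.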

[16] = qHTS assay to identify small molecule agonists of the estrogen related receptor (ERR) signaling pathway from Tox21 library (AID 1224849; calls by dose curve; also: nearly all actives have a fitted effect of over 15% in size); details: ERR reporter cell line, ONE-Glo luciferase, 18 h; at 92.4 µM (top of the series)
Method in brief: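 ERR reporter cells (NTP line) pre-incubated 6 hours at 37 C, then exposed to compounds for 18 hours at 37 C. ONE-Glo luciferase luminescence was read after 30 minutes at room temperature.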

[17] = qHTS RealTime-Glo MT Cell Viability Assay in HEK293 cells - 32 hour (AID 1224868); also: top concentration of the series differs between compounds; nearly all actives have a fitted effect of over 50% in size
Method in brief: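 Reads taken at 0, 8, 16, 24, 32 and 40 h from the same wells. HEK293 cells (600/well) carried RealTime-Glo reagents from seeding, with compound added after a 5 h settle at 37 C.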

[18] = A CellTox Green Cytotoxicity Assay to monitor cytotoxicity in HEK293 cells - 0 hour (AID 1224869); also: nearly all actives have a fitted effect of over 50% in size
Method in brief: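 HEK293 cells, 600/well, were preincubated 5 hours and then exposed to compounds at 37 C for up to 40 hours. A cell-impermeant cyanine dye staining dead-cell DNA was read by fluorescence at 0, 8, 16, 24, 32 and 40 h time points.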

[19] = qHTS RealTime-Glo MT Cell Viability Assay in HepG2 cells - 24 hour (AID 1224867); also: nearly all actives have a fitted effect of over 50% in size
Method in brief: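 HepG2 suspension premixed with RealTime-Glo reagents is plated at 600 cells per well and left 5 h at 37 C/5% CO2. Compounds in DMSO then go in, and bioluminescence reflecting viable cell number is recorded over 40 h.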
% is scaled to controls: 0 for no effect and ±100 for the full control effect.

CC(C)(N=C=O)c1cccc(C(C)(C)N=C=O)c1
inactive: Potency [1] | Potency [2] | Potency [3] | Potency [4] | Potency [5] | Potency [6] | Potency [7] | Potency [9] | Potency [10] | Potency [11] | Potency [12] | outcome [13] | Potency [14] | activity change, positive = activation [16] -40.3% and 2.13% | Potency [17] | Potency [18]
54 µM (active) and inactive: Potency [15]
48.2 µM (active) and inactive: Potency [8]

Cc1cc(=O)[nH]c(C(C)C)n1
inactive: Potency [1] | Potency [2] | Potency [3] | Potency [4] | Potency [5] | Potency [6] | Potency [7] | Potency [8] | Potency [9] | Potency [10] | Potency [11] | Potency [12] | outcome [13] | Potency [14] | Potency [15] | activity change, positive = activation [16] 2.86% and -3.8% | Potency [19] | Potency [17] | Potency [18]

NCCc1ccc(O)c(O)c1
54.6 µM (active) and inactive: Potency [1]
inactive: Potency [2] | Potency [3] | Potency [7] | Potency [11] | Potency [14] | Potency [17] | Potency [18]

Cc1cc(Cc2ccc(N)c(C)c2)ccc1N
active: Potency [6] 48.6 µM
inactive: Potency [1] | Potency [2] | Potency [3] | Potency [4] | Potency [5] | Potency [7] | Potency [11] | Potency [12] | outcome [13] | Potency [14] | Potency [19]

O=Nc1ccc(O)cc1
inactive: Potency [1] | Potency [2] | Potency [3] | Potency [4] | Potency [5] | Potency [6] | Potency [7] | Potency [10] | Potency [11] | outcome [13] | Potency [14] | Potency [19] | Potency [17] | Potency [18]

c1ccc2ccccc2c1
inactive: Potency [1] | Potency [2] | Potency [3] | Potency [4] | Potency [7] | Potency [8] | Potency [9] | Potency [10] | Potency [11] | Potency [12] | outcome [13] | Potency [14] | Potency [15] | activity change, positive = activation [16] 7.43% and 7.09% | Potency [17] | Potency [18]

CC1=C(CC(=O)O)c2cc(F)ccc2/C1=C\c1ccc(S(C)=O)cc1 (stereo not drawn)
inactive: Potency [1] | Potency [2] | Potency [3] | Potency [4] | Potency [5] | Potency [7] | Potency [10] | Potency [11] | Potency [12] | Potency [14] | Potency [17] | Potency [18]
61.1 µM (active) and inactive: Potency [6]

CCOC(=O)C1OC1c1ccccc1 (stereo not drawn)
inactive: Potency [1] | Potency [2] | Potency [3] | Potency [4] | Potency [5] | Potency [6] | Potency [7] | Potency [11] | Potency [12] | outcome [13] | Potency [14] | Potency [19] | Potency [18]
